We go through 17 molecules from article PMC5540273 (PLoS ONE, 2017).

Among the test systems are PFTAIRE2; PHKG1; PHKG2; PIK3C2B; PIK3C2G; PIK3CA; PIK3CB; PIK3CD; PIK3CG.
What all share (settings): concentration: 1 μM, replicates: in singlicate; n = 1
Another assay has as its system T1, PFTK1.
T1 construct: gene CDK14
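Further: KINOMEscan kinase panel screen.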

`COc1ccc(Nc2nccc(N3CCC(NC(=O)C(C)c4ccc(Cl)cc4)C3)n2)cc1` (centres unmarked) [GSK1379735]: the “%Inh” value in the assay with PFTAIRE2 is 0%; in the assay on PFTK1 it was 28%; in the assay with PHKG1 it was 4%; in the assay with PHKG2, 0%; in the assay with PIK3C2B, 0%; in the assay with PIK3C2G, 0%. Also, the “%Inh” value in the assay with PIK3CA, in the assay with PIK3CB, in the assay with PIK3CD and in the assay with PIK3CG was 0% throughout.

Regarding `O=C(Nc1n[nH]c2nc(-c3cccs3)c(Br)cc12)C1CC1` [SB-735297], the “%Inh” value in the assay on PFTAIRE2 turned out to be 18%; in the assay on PFTK1, 14%; in the assay on PHKG1 it was 0%; in the assay with PHKG2, 0%; in the assay on PIK3C2B, 0%; in the assay on PIK3C2G, 0%. Moreover, the “%Inh” value is 0% with PIK3CA, 22% with PIK3CB, 0% with PIK3CD and 10% in the assay on PIK3CG.

Consider `Nc1ncnc2occ(-c3ccc4c(c3)CCN4C(=O)Cc3cc(F)ccc3F)c12` [GSK2645446], for which the “%Inh” value is given as 12% in the assay with PFTAIRE2; 10% with PFTK1; 0% with PHKG1; 0% in the assay with PHKG2; 14% with PIK3C2B; 0% in the assay on PIK3C2G. Moreover, the “%Inh” value with PIK3CA is 0%; with PIK3CB it was 0%; in the assay with PIK3CD, 0%; with PIK3CG, 5%.

On to `O=C(Nc1n[nH]c2nc(-c3cccs3)c(Br)cc12)C1CCCC1` [SB-743341], for which the “%Inh” value is on record as 9% in the assay on PFTAIRE2; 20% with PFTK1; 2% in the assay with PHKG1; 12% in the assay on PHKG2; 0% in the assay with PIK3C2B; 5% with PIK3C2G. In addition, the “%Inh” value was found to be 5% in the assay with PIK3CA, 61% in the assay with PIK3CB, 0% in the assay on PIK3CD and 0% with PIK3CG.

With `COc1ccc(CSc2nnc(-c3ccc4c(c3)CCO4)o2)cc1`, the “%Inh” value in the assay with PFTAIRE2 stood at 0%; with PFTK1 it was 0%; in the assay with PHKG1, 0%; with PHKG2, 25%; in the assay on PIK3C2B, 0%; with PIK3C2G, 0%. The “%Inh” value in the assay with PIK3CA, in the assay with PIK3CB, in the assay with PIK3CD and with PIK3CG was 0% each time.

`O=C(Nc1n[nH]c2cc(-c3ccsc3)ccc12)C1CC1` [SB-732932]: the “%Inh” value was 13% in the assay with PFTAIRE2; 5% with PFTK1; 21% with PHKG1; 0% with PHKG2; 14% in the assay on PIK3C2B; 0% in the assay on PIK3C2G. For the same molecule, the “%Inh” value in the assay on PIK3CA came to 3%; in the assay on PIK3CB it was 8%; in the assay on PIK3CD it was 0%; in the assay on PIK3CG it was 6%.

For `CC[C@@H]1CO[C@H](C(=O)Nc2ccccc2)CN1c1cc(-c2ccc3c(N)n[nH]c3c2)nc(NC)n1` [GSK2376236], the “%Inh” value with PFTAIRE2 is listed as 23%; in the assay on PFTK1, 28%; in the assay on PHKG1, 0%; with PHKG2, 11%; with PIK3C2B, 0%; in the assay with PIK3C2G it was 0%. In addition, the “%Inh” value came out at 0% in the assay with PIK3CA, 0% with PIK3CB, 0% in the assay on PIK3CD and 6% with PIK3CG.

With `COc1nccc(-c2c(-c3ccc(F)cc3)ncn2CCCN2CCOCC2)n1` [SB-282852], the “%Inh” value with PFTAIRE2 is on record as 0%; in the assay with PFTK1, 0%; in the assay on PHKG1, 13%; in the assay with PHKG2, 0%; in the assay with PIK3C2B, 8%; in the assay with PIK3C2G, 8%. Besides, the “%Inh” value worked out at 0% in the assay on PIK3CA, 0% in the assay on PIK3CB, 0% with PIK3CD and 37% in the assay on PIK3CG.

Turning to `CCc1ccc(-c2ccc3c(c2)-c2n[nH]cc2S(=O)(=O)N3C)cc1`, the “%Inh” value with PFTAIRE2, in the assay on PFTK1, with PHKG1, in the assay on PHKG2, in the assay on PIK3C2B and in the assay on PIK3C2G was 0% in each case. Also, the “%Inh” value in the assay with PIK3CA, with PIK3CB, in the assay on PIK3CD and in the assay on PIK3CG was 0% each time.

Take `CNc1nc(-c2ccc3c(N)n[nH]c3c2)cc(N2C[C@@H](C(=O)NC3CCCCC3)OC[C@H]2C)n1` [GSK2375584]: the “%Inh” value in the assay with PFTAIRE2 was found to be 13%; in the assay on PFTK1, 25%; with PHKG1 it was 3%; in the assay with PHKG2 it was 13%; with PIK3C2B, 0%; in the assay with PIK3C2G it was 0%. The “%Inh” value was 4% in the assay on PIK3CA, 34% in the assay with PIK3CB, 0% in the assay on PIK3CD and 9% in the assay with PIK3CG.

Turning to `Cc1ccc(NC(=O)Nc2ccc(Cl)cc2)cc1-c1ccc(C(=O)Nc2ccncc2)cc1` [GSK1398472], the “%Inh” value is 0% in the assay on PFTAIRE2; 12% with PFTK1; 0% with PHKG1; 0% with PHKG2; 0% in the assay on PIK3C2B; 0% with PIK3C2G. For the same molecule, the “%Inh” value worked out at 0% in the assay on PIK3CA, 36% in the assay on PIK3CB, 0% with PIK3CD and 0% with PIK3CG.

Regarding `COc1ccc(CSc2nnc(-c3ccc4nccn4c3)o2)cc1C(F)(F)F`, the “%Inh” value in the assay with PFTAIRE2 is reported as 0%; in the assay with PFTK1, 4%; in the assay with PHKG1 it was 0%; in the assay with PHKG2, 0%; in the assay with PIK3C2B, 21%; in the assay on PIK3C2G, 12%. Further, the “%Inh” value with PIK3CA was determined as 15%; in the assay with PIK3CB it was 11%; in the assay with PIK3CD it was 29%; in the assay with PIK3CG, 32%.

As for `COc1ccc2cc(-c3nc(-c4ccccc4C(C)C)[nH]c3-c3ccncc3)ccc2c1` [SB-660566], the “%Inh” value in the assay on PFTAIRE2 was determined as 12%; with PFTK1, 17%; in the assay with PHKG1, 0%; in the assay with PHKG2 it was 0%; in the assay with PIK3C2B, 0%; in the assay on PIK3C2G, 0%. For the same molecule, the “%Inh” value in the assay on PIK3CA, with PIK3CB, in the assay on PIK3CD and with PIK3CG was 0% throughout.

As for `CC(C)c1ccc(O)cc1Nc1ccnc2ccc(C(F)(F)F)cc12` [GW482059], the “%Inh” value in the assay with PFTAIRE2 was 1%; in the assay with PFTK1 it was 0%; in the assay with PHKG1, 0%; in the assay on PHKG2, 0%; in the assay on PIK3C2B, 0%; with PIK3C2G it was 15%. In addition, the “%Inh” value in the assay with PIK3CA stood at 0%; in the assay on PIK3CB, 0%; with PIK3CD, 25%; with PIK3CG, 0%.

For the molecule `CC(C)c1cc(-c2ccc3c(N)n[nH]c3c2)nc(N)n1` [GSK2250882], the “%Inh” value in the assay on PFTAIRE2 is recorded as 26%; in the assay on PFTK1, 4%; in the assay with PHKG1, 1%; in the assay with PHKG2, 5%; in the assay on PIK3C2B it was 0%; in the assay on PIK3C2G, 0%. The “%Inh” value was 0% with PIK3CA, 0% in the assay on PIK3CB, 0% in the assay on PIK3CD and 5% in the assay on PIK3CG.

On to `Cc1ccc(NC(=O)Nc2ccccc2)cc1-c1ccc(C(=O)Nc2ccncc2)cc1` [GSK1398471], for which the “%Inh” value in the assay with PFTAIRE2 is recorded as 25%; with PFTK1, 27%; in the assay with PHKG1, 0%; in the assay on PHKG2, 2%; in the assay with PIK3C2B it was 27%; in the assay with PIK3C2G it was 0%. For the same molecule, the “%Inh” value with PIK3CA was 29%; in the assay with PIK3CB it was 0%; in the assay with PIK3CD, 0%; in the assay on PIK3CG, 14%.

As to `CC(=O)c1c(C)c2cnc(Nc3ccn(C)n3)nc2n(C2CCCC2)c1=O`, the “%Inh” value amounted to 0% with PFTAIRE2; 0% in the assay with PFTK1; 0% in the assay with PHKG1; 2% with PHKG2; 0% in the assay with PIK3C2B; 0% with PIK3C2G. For the same molecule, the “%Inh” value in the assay with PIK3CA amounted to 0%; in the assay with PIK3CB, 0%; with PIK3CD, 18%; in the assay with PIK3CG it was 61%.
